Compound activity: PubChem BioAssay, several laboratories
mHtt clearance – compounds clearing mutant huntingtin protein; HeLa Exon1htt(103Q)mCFP, aggregate imaging; zero = plate's median compound well; inhibition, % at 1.5 µM; 47,000 tested, 0.42% active;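 active = inhibition of aggregate fluorescence above about 70%, also judged a hit by eye on the cell image, limit read from the data, passing the limit was not always enough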;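 note: cells exposed to compound for three days before fixation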
SKBR3 24h inh – SK-BR-3 proliferation inhibitors; SK-BR-3 viability, CellTiter-Glo ATP luminescence, 24 h; active compounds read low; viability, % at 10 µM; 41,000 tested, 0.47% active; AID 847;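 active = viability at or below the median of all test compounds minus 3 SD, in both replicates if run twice, cut at about 45% in these data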;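 note: 100% = median untreated cell wells and 0% = median positive control drug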
* marks the source's active call; other numbers are inactive results. Hits are enriched below; roughly 0.58% of the tested compounds scored in any of these assays.

How did O=S(NCc1ccco1)C12CC3CC(CC(C3)C1)C2 (stereo not drawn) do in these assays?
mHtt clearance: 30.8; SKBR3 24h inh: 114.2

Results for COc1ccc(OC)c(C(c2nnnn2C2CCCC2)N2CCc3ccccc3C2)c1 (stereo not drawn) ?
mHtt clearance: 73.4*; SKBR3 24h inh: 127.9

What do the screens show for `O=C(CSc1ccc2ccccc2n1)N1CCC(c2noc3ccc(F)cc23)CC1`?
mHtt clearance: 35.7

Results for Cc1ccc(S(=O)(=O)N(CC(=O)NCCC2=CCCCC2)Cc2ccccc2)cc1 ?
mHtt clearance: 38.0

Results for CCOC(=O)c1sc(NC(=O)CSc2nc(-c3ccco3)cc(C(F)(F)F)n2)c(C(=O)OC(C)C)c1C ?
mHtt clearance: -21.6

How did Cc1ccc(C2CC(=O)N(c3ccc(F)cc3)C3=C2C(=O)CCC3)cc1 (stereo not drawn) do in these assays?
mHtt clearance: 79.4*

Results for CN(C)C=Nc1nonc1-c1ncn[nH]1 ?
mHtt clearance: 27.9; SKBR3 24h inh: 114.3

How did COc1cc2[nH]c(=O)n(CCC(=O)N3CCN(c4cc(Cl)ccc4C)CC3)c(=O)c2cc1OC do in these assays?
SKBR3 24h inh: 8.5*

Results for Cc1cc(N)n(-c2ccccc2)n1 ?
mHtt clearance: -38.4; SKBR3 24h inh: 95.9

Results for Cc1cc(OCc2ccc(F)cc2)nc(-c2ccccc2O)n1 ?
SKBR3 24h inh: 92.6

Results for CN(C)S(=O)(=O)NCc1ccc2c(c1)OCO2 ?
mHtt clearance: 19.3; SKBR3 24h inh: 82.6

How did FC(F)(F)c1cc(-c2ccccc2)nc(N2CCCCCC2)n1 do in these assays?
mHtt clearance: 18.8; SKBR3 24h inh: 86.1

How did CCc1ccccc1NC(=O)CSC1=C(C#N)C(c2ccc3c(c2)OCO3)C2=C(CCCC2=O)N1 (stereo not drawn) do in these assays?
mHtt clearance: 72.8*; SKBR3 24h inh: 82.3

What do the screens show for `Cc1cc(-c2cc(N)n(-c3ccccc3)n2)c(C)n1C1CCCC1`?
SKBR3 24h inh: 43.2*

Results for CN(C)CCCNc1cn[nH]c(=O)c1Cl ?
mHtt clearance: 42.0

How did CCCCCn1c(=O)[nH]c2cc(C(=O)NCCCN3CCC(C)CC3)ccc2c1=O do in these assays?
mHtt clearance: -3.9; SKBR3 24h inh: 111.2

Results for CCSc1nc2c(c(=O)n(C)c(=O)n2C)n1Cc1ccc(Cl)cc1 ?
mHtt clearance: -45.3; SKBR3 24h inh: 81.4

Results for CCCCC(=O)Nc1ccccc1C(=O)N1CCOCC1 ?
mHtt clearance: -3.2

What do the screens show for `Cc1cc(S(=O)(=O)NCCCN2CCOCC2)ccc1F`?
SKBR3 24h inh: 91.2

What do the screens show for `CS(=O)(=O)N(CC(=O)N1CCCC1)c1ccc(OCc2ccccc2)cc1`?
mHtt clearance: 78.0*; SKBR3 24h inh: 111.9

Results for CC(C)(C)OC(=O)NC(CCCCNC=O)C(=O)O (stereo not drawn) ?
mHtt clearance: -209.4; SKBR3 24h inh: 99.9

What do the screens show for `O=C(Cc1ccccc1)N1CCCC(c2nc(-c3cccs3)no2)C1` (stereo not drawn)?
mHtt clearance: 51.4; SKBR3 24h inh: 41.4*

Results for Cc1cccc2cc(C#N)c(NCCNS(=O)(=O)c3ccc4c(c3)OCCO4)nc12 ?
mHtt clearance: inactive; SKBR3 24h inh: 29.6*

How did Cc1ccc(S(=O)(=O)NCCN=C(CN2CCCC2)NS(=O)(=O)c2ccc(C)cc2)cc1 do in these assays?
SKBR3 24h inh: 126.3

How did CC(C)N(CCc1ccncc1)C(=O)Nc1ccc(Cl)c(Cl)c1 do in these assays?
mHtt clearance: 21.4

Results for COc1cc(S(=O)(=O)N2CCN(c3ccccc3F)CC2)ccc1Cl ?
SKBR3 24h inh: 89.1

What do the screens show for `CCCCS(=O)(=O)/C=C\C1C2C=CC(C2)C1S(=O)(=O)CCCC` (stereo not drawn)?
mHtt clearance: 30.7

How did COc1cccc(Cn2c(-c3nonc3N)nc3ccccc32)c1 do in these assays?
SKBR3 24h inh: 82.6

How did CCc1nnc(NC(=O)c2ccc(S(=O)(=O)N(CCOC)CCOC)cc2)o1 do in these assays?
mHtt clearance: 19.8; SKBR3 24h inh: 35.0*

What do the screens show for `CN(C)C=Nc1c(Br)cc(Br)c2nonc12`?
mHtt clearance: 90.7*; SKBR3 24h inh: 133.1

What do the screens show for `CCN1C(=O)c2cccc3c(NC(=O)c4ccc(S(=O)(=O)N(C)C)cc4)ccc1c23`?
SKBR3 24h inh: 78.8

Results for c1ccc(Cn2nnnc2C(c2cccnc2)N2CCN(c3ccccc3)CC2)cc1 (stereo not drawn) ?
mHtt clearance: 37.3; SKBR3 24h inh: 87.6

Results for CCCC(=O)N1CCN(c2ccc(NC(=O)c3cc4ccccc4o3)cc2Cl)CC1 ?
SKBR3 24h inh: 6.2*

Results for COc1ccc(Cl)cc1C(=O)N1CCN(c2ccccn2)CC1 ?
mHtt clearance: 0.6

What do the screens show for `O=C(CSc1nccn1Cc1ccccc1)NCc1ccccc1`?
mHtt clearance: 20.2

How did CCCn1c(=O)c2ccccc2n2c(SCC(=O)c3ccccc3)nnc12 do in these assays?
mHtt clearance: -16.9

What do the screens show for `Cn1cc(C(=O)c2ccc(F)cc2)cc1-c1nc2ccccc2n1C`?
mHtt clearance: -27.6; SKBR3 24h inh: 103.2

How did COc1ccc(NC(=O)CN(c2ccc(C)cc2)S(C)(=O)=O)c(OC)c1 do in these assays?
mHtt clearance: 1.3

What do the screens show for `Cc1cc(C(F)(F)F)nn1CCCNC(=O)c1cnccn1`?
SKBR3 24h inh: 85.3

How did COc1ccccc1C(=O)Nc1cc(-c2nn3c(C)nnc3s2)ccc1C do in these assays?
mHtt clearance: -13.9

Results for O=C1c2ccccc2C(=O)N1Cc1nc2ccccc2c(=O)n1CCN1CCOCC1 ?
SKBR3 24h inh: 134.6

Results for Cc1nc(N2CCC(C)CC2)c2c(C)c(C(=O)O)sc2n1 ?
mHtt clearance: 80.1*

How did CC(C)Oc1ccc(CNC(=O)Cn2c(=O)oc3ccccc32)cc1 do in these assays?
mHtt clearance: -111.8

How did CCOC(=O)c1sc2nc(N3CCOCC3)c3c(c2c1N)CC(C)(C)N(C)C3 do in these assays?
mHtt clearance: 2.0

Results for OCCN1CCN(CCCN2c3ccccc3Sc3ccc(C(F)(F)F)cc32)CC1 ?
SKBR3 24h inh: 15.6*

What do the screens show for `Cc1cc(F)c(F)c(C(=O)N2CCN(C)CC2)c1Cl`?
mHtt clearance: -25.4

How did CN(C)CC1(c2ccccc2)CCCC1 do in these assays?
SKBR3 24h inh: 24.9*

How did NC(=O)Cc1c[nH]c2cccc(O)c12 do in these assays?
SKBR3 24h inh: 109.2

How did Cc1c(C(=O)N2CCCCC2)sc(NC(=O)C23CC4CC(CC(C4)C2)C3)c1C#N do in these assays?
mHtt clearance: 38.0

What do the screens show for `O=C(CSc1nnc(-c2cccs2)o1)OCc1ccccc1`?
SKBR3 24h inh: 42.5*

How did CCCCn1nc(-c2ccccc2)c2nc3ccccc3nc21 do in these assays?
mHtt clearance: 73.9*

How did CC(C)(C)OC(=O)N[C@@H](Cc1ccccc1)c1nnc(S(=O)(=O)Cc2ccccc2)o1 do in these assays?
SKBR3 24h inh: 97.9

Results for CC1(C)CC(=O)C(C=NCCN2CCN(C(=O)C34CC5CC(CC(C5)C3)C4)CC2)=C(O)C1 ?
SKBR3 24h inh: 94.7

What do the screens show for `S=c1[nH]nc(-c2ccc(Br)cc2)n1Cc1ccco1`?
mHtt clearance: 72.3*; SKBR3 24h inh: 81.5

What do the screens show for `O=C1C=C(NC2CC2)C2(CCCCC2)O1`?
mHtt clearance: -9.2

How did O=C(COc1ccc(F)cc1)NCC1CCCO1 (stereo not drawn) do in these assays?
mHtt clearance: 70.6*; SKBR3 24h inh: 104.3

What do the screens show for `CC1(c2ccc(Cl)cc2Cl)OCC(Cn2ccnc2)O1` (stereo not drawn)?
SKBR3 24h inh: 86.8
